Bioassay records from PubChem.
In the library only some 2.8% were active in any assay of this set; here they are far more common.
GASC-1 inh: human JMJD2C demethylase inhibition; Q9H3R0; GST-JMJD2C(1-420) H3K9me3 demethylation, DELFIA europium; inhibition, % at 2.35 µM; 330,000 compounds, 0.069% hits; AID 2099;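 active = more than half of a compound's replicate wells show inhibition beyond 50%, single wells judged on their own value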;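 also: signal counts dimethyl H3K9 product captured on neutravidin plate; 0% = median of DMSO wells and 100% = 0.3 times that DMSO median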
PP5 primary: blocks human protein phosphatase 5 activity; 320,000 compounds, 0.18% hits; AID 1987; inhibition, % at 6.7 µM; purified PP5c, OMFP substrate fluorescence; P53041;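 active = inhibition above the campaign's mean inhibition across all tested compounds plus 3 SD, cut at about 9.5% in these data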;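 also: 0% = DMSO only and 100% = 100 µM cantharidin control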
Target sequence (P53041 whole entry, looked up): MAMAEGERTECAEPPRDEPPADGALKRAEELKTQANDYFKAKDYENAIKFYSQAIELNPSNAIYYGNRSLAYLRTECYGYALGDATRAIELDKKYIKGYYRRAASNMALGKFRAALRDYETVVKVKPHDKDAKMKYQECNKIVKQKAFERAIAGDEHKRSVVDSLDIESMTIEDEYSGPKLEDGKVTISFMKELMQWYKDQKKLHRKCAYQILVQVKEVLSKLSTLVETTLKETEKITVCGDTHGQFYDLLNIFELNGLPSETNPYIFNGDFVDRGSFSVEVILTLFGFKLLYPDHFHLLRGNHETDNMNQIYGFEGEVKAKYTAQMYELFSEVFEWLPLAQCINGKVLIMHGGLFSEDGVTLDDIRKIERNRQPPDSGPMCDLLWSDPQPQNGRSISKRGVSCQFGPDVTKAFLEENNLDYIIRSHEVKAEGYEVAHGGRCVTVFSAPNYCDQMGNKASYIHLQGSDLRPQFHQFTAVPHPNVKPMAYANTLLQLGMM
PG9 binder: PG9 antibody binding by small molecule; TR-FRET gp120-PG9 antibody binding; inhibition, % at 6.7 µM; 360,000 compounds, 0.43% hits; in the data active = inhibition above about 8.5%
proKLK7 act: activators of human kallikrein-7 zymogen | AID 652039 | 370,000 compounds, 0.9% hits | P49862 | purified proKLK7, EDANS-DABCYL substrate fluorescence; 100% is mature enzyme control, 0% vehicle | activation, % at 7 µM;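 active = activation above the mean of all tested compounds plus 3 SD, computed per campaign excluding outliers beyond control limits, cut at about 13% in these data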
PP1 inh: PP1-alpha (human) inhibition in PP5 counter-screen; AID 2235; P62136; 320,000 compounds, 0.9% hits; purified PP1alpha, OMFP fluorescence; inhibition, % at 6.7 µM;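 active = inhibition above the mean inhibition of all tested compounds plus 3 SD, computed separately for each screening campaign, cut at about 15% in these data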
Rev-erbA mod: modulates human Rev-erb alpha binding to DNA; P20393; Rev-erbα–FITC-DNA binding, fluorescence polarization, 90 min; activity, % at 10 µM; 370,000 compounds, 0.79% hits; AID 1259318;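 active = activity above about 14%, limit read from the data; passing the limit was not always enough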;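 also: 0% = DMSO wells with 35 nM protein and 100% = DMSO wells with 750 nM protein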
Numbers without * were called inactive; / = not tested or not shown.

SMILES	GASC-1 inh	PP5 primary	PG9 binder	proKLK7 act	PP1 inh	Rev-erbA mod
COc1cc2oc(=O)ccc2c(OC)c1CC(O)C(C)(C)O (stereo not drawn)	-12.0	-0.3	-0.4	1.6	-4.8	-2.0
Cn1c(=O)c(-c2ccccc2)nn2c3ccccc3nc12	52.1*	-0.5	-1.1	-0.6	2.3	11.3
CSc1ccc(/C=C/c2ccc3cccc(O)c3n2)cc1	-11.4	2.3	-1.1	-0.5	12.7	-1.1
NNC(=O)c1ccc(CSc2n[nH]c(=O)[nH]c2=O)cc1	-2.1	-0.7	-2.0	-1.1	16.0*	-5.9
CCCCN1CCN(C(=O)c2ccc(CNC(=O)c3cccc(Br)c3)cc2)CC1	/	/	/	0.1	/	-2.4
O=C(C[C@H]1C[C@H](C(=O)N2CCOCC2)[C@@]2(CCC3CCCC3)c3[nH]c4cc(-c5ccco5)ccc4c3CCN2C1=O)NCCCn1ccnc1	/	/	-1.1	-5.7	/	-4.9
CCOC(=O)c1c(-c2ccccc2)oc2ccc(OCC(=O)NNC(=O)CCC(=O)O)cc12	-5.2	/	-1.9	2.4	/	4.6
O=C(c1cc(-c2cccc(Br)c2)nc2ccccc12)N1CCCC1	1.3	2.1	-1.8	-0.1	2.2	0.3
O=C(C1CCCN(S(=O)(=O)c2ccccc2[N+](=O)[O-])C1)N1CCN(Cc2ccccc2)CC1 (stereo not drawn)	/	/	/	0.4	/	9.9
COc1ccc(C2NCCc3c2[nH]c2ccccc32)cc1COc1ccc(F)cc1 (stereo not drawn)	12.5	4.3	-2.1	-0.7	17.1*	-7.8
CCOC(=O)CCCN1CC(O)=C(c2nc(-c3ccc(Cl)cc3)cs2)C1=N	/	5.2	0.2	-0.2	16.8*	6.7
COc1ccc(C(=O)Nc2cccc(-c3cc4ccccc4oc3=O)c2)cc1[N+](=O)[O-]	8.5	2.1	-0.4	0.0	16.5*	-0.1
CC(C)(C)OC(=O)NCCCC[C@H](NC(=O)c1[nH]cnc1C(=O)N[C@@H](Cc1ccccc1)C(=O)OC(C)(C)C)C(=O)OC(C)(C)C	5.7	9.3	-0.7	0.4	15.2*	-3.4
CCCCC1=CC2=C(c3ccco3)C(=O)C(C)(OC(=O)c3ccc(OC)cc3)C(=O)C2=CN1CC(C)C (stereo not drawn)	-29.7	0.2	37.1*	3.7	6.5	1.3
N#CCC(=O)Nc1ccc(C(=O)OCC(=O)c2ccc3c(c2)NC(=O)CO3)cc1	-1.7	2.1	4.6	-1.4	15.6*	-9.4
O=C(CCCCCn1c(=S)[nH]c2ccccc2c1=O)NCc1ccc2c(c1)OCO2	6.0	0.1	4.6	0.1	-0.5	3.7
CC(C)(C)OC(=O)NCCCC[C@H](NC(=O)c1[nH]cnc1C(=O)Nc1ccc(CNC(=O)OC(C)(C)C)cc1)C(=O)OC(C)(C)C	-0.7	9.3	-1.8	-7.5	17.0*	3.9
CCOC(=O)C1=C(C)NC(=O)NC1c1c(C)nn(-c2ccccc2)c1Cl (stereo not drawn)	60.5*	3.3	1.4	0.5	-1.0	1.3
CCOc1ccc(S(=O)(=O)Nc2cc(Sc3ncn[nH]3)c3oc(=O)sc3c2)cc1	10.6	0.8	/	/	15.8*	/
O=C(c1cc2ccccc2o1)N(Cc1nnc(-c2ccccc2Cl)o1)C1CC1	2.3	-1.1	1.4	0.0	15.3*	10.9
COc1ccc2c(c1)OC[C@H]1[C@H]2N2C(=O)CNC(=O)[C@@]2(C)[C@H]1c1ccccc1	59.2*	/	-3.1	0.0	/	-1.1
CC(C)C[C@H]1COc2cc(N3CCOCC3)ccc2S(=O)(=O)N1	/	/	-1.5	-0.1	/	-5.4
N#CCSc1nc2ccccc2c(=O)n1CC1CCCC1	0.9	-0.2	0.1	-0.2	2.5	4.2
COc1cc2ccc(=O)oc2c(CC=C(C)C)c1OC	-10.5	7.7	4.2	3.4	-1.1	-8.0
CC(C)[C@H](NS(=O)(=O)c1ccccc1)C(=O)OCC(=O)N1N=C(c2ccc(Cl)cc2)CC1c1ccco1 (stereo partly drawn)	2.6	4.7	0.9	-0.1	16.4*	-1.2
SMILES	GASC-1 inh	PP5 primary	PG9 binder	proKLK7 act	PP1 inh	Rev-erbA mod
CCN1C(=O)C(C(=O)Nc2ccc(OC)cc2)C2CC1(C)Oc1ccccc12 (stereo not drawn)	54.2*	2.9	-2.2	0.2	-1.5	-6.0
COc1ccc(NC(=S)NCc2ccc(S(N)(=O)=O)cc2)cc1OC	56.2*	0.4	-1.4	-0.2	-0.2	-2.8
CC(C)(C)C(=O)NC(=S)Nc1sc2c(c1C(N)=O)CCC2	-4.3	2.4	0.7	-0.3	-1.5	-3.9
COc1ccc(NC(=O)c2cc3c(-c4ccc(OC)c(OC)c4)nn(C)c3s2)cc1OC	4.6	4.0	2.6	-1.1	-1.2	1.8
CC(=O)c1c(O)ccc2c(-c3ccccc3)cc(=O)oc12	-5.0	-0.3	1.2	5.5	1.8	0.0
CCOC(=O)c1cccc(-c2cc(C(C)=O)c3n(c2=O)CCC3)c1	/	/	/	-0.6	/	3.5
CCCCCn1c(N2CCC(Cc3ccccc3)CC2)nc2c1c(=O)[nH]c(=O)n2C	-0.1	7.3	/	/	16.4*	/
CN(C[C@H](Cc1ccccc1)N(C[C@H](Cc1cccc2ccccc12)N(CCc1ccccc1)N=O)N=O)N=O	-9.2	4.1	0.6	-0.3	16.3*	-2.5
CCOc1cc(/C=N/NC(=O)Cn2nc([N+](=O)[O-])cc2C)cc(Br)c1OCc1ccccc1F	-7.0	0.3	-1.7	0.0	12.4	3.9
CCOCCCNC(=O)C1CCN(S(=O)(=O)c2cc3c(cc2Br)CCN3C(=O)CC)CC1	/	/	/	-0.1	/	-0.4
CCCn1cc(C(=O)Nc2ccc(Oc3cccnc3)cc2)c2ccccc21	/	/	-0.6	-0.2	/	6.1
CCc1ccc(CCC(=O)Nc2sc3c(c2C#N)CCCC3)o1	51.2*	-0.1	0.8	-0.3	1.8	-3.7
CCOC(=O)[C@H]1[C@H]2COc3ccc(OC)cc3[C@@H]2N2C(=O)c3cc(C)ccc3NC(=O)[C@@]12C	51.6*	5.1	-0.1	-0.3	2.0	-0.4
NC(=O)COc1cccc2cccnc12	73.6*	0.4	1.6	0.3	-2.2	3.9
COc1cccc(-c2ccc(-c3noc(-c4ccccc4F)n3)c(OC)n2)c1	2.8	2.0	2.5	0.2	1.0	8.3
O=C(Nc1ccc(Cl)cc1)Nc1ccc(N2CCCC2)c(S(=O)(=O)Nc2ccccc2Cl)c1	1.3	2.7	0.5	-0.7	17.3*	1.1
CC(=O)C1(C(=O)NC2CCCC2)CC(c2ccccc2C(F)(F)F)=NO1 (stereo not drawn)	/	/	/	0.2	/	-2.4
COc1ccc(C(=O)N/C(=C\c2cn(S(=O)(=O)N(C)C)c3ccccc23)C(=O)NC(C)C)cc1	-1.4	1.1	1.8	0.6	-4.0	-2.9
CN(Cc1cn(Cc2ccccc2)nn1)S(=O)(=O)c1ccc(F)cc1Br	/	/	/	0.8	/	-3.8
Cn1c(=O)[nH]c(=O)c2c1nc(SCCN1CCOCC1)n2Cc1ccccc1	1.8	-1.0	-1.2	-0.2	5.2	2.6
Oc1ccc(C=Nc2ccc(N3CCOCC3)cc2)c(O)c1	2.5	2.2	-3.3	4.6	1.2	-7.6
Cc1ccc(-c2nc(C3CCCN(S(=O)(=O)c4ccccc4)C3)no2)cc1 (stereo not drawn)	/	/	/	0.1	/	-1.3
O=C(Cn1cc(C(F)(F)F)cc(Cl)c1=O)Nc1cccc(Cl)c1	-6.7	-1.0	-0.1	0.1	1.7	10.5
O=C(NC1CCCCC1)C(c1ccncc1)N(Cc1ccccc1)C(=O)c1ccc(-c2ccccc2)[nH]1 (stereo not drawn)	20.3	0.5	-2.7	-0.2	15.6*	2.7
